A selection: hits, their analogues and other compounds. The true share with any hit is near 3.8%.
HT1080-NT tox: qHTS for induction of synthetic lethality in tumor cells producing 2HG: qHTS for the HT-1080-NT fibrosarcoma cell line; Potency, µM (series often up to 46.1 µM), for the others: at the highest dose activity, negative = less viability, hits mostly cytotoxic; AID 686970, 2013; HT-1080-NT fibrosarcoma viability, CellTiter-Glo ATP luminescence, 48 h; actives 1.6% (n = 360,000);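 also: NT is the 2HG producing partner of a matched IDH1 knockdown line; 0% = DMSO-treated cells and -100% = media-only wells without cells; nearly all actives have a fitted effect of over 55% in size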
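Compounds were tested in concentration-response format on HT-1080-NT cells for 48 hours at 37 degrees C. Cell viability came from CellTiter-Glo luminescence; curves were classified by r2, response magnitude and activity.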
S2 tox: Viability Counterscreen for Primary qHTS for Inhibitors of ATXN expression | S2 cells (HEK-293 line with an ATXN2-luciferase reporter) viability, CellTiter-Fluor protease fluorescence, 24 h | Potency, µM (top dose mostly 56.7 µM), hits mostly cytotoxic | actives 0.49% (n = 400,000) | AID 651635, 2014; also: nearly all actives have a fitted effect of over 40% in size
HepG2 viability: qHTS for Inhibitors of TGF-b: Cytotox Counterscreen; HepG2 CAGA-GFP viability, ATP luminescence, 18 h; Potency, µM (titrated, usually from 46.1 µM), for the others: at the top dose activity change, negative = cytotoxicity, actives largely listed as cytotoxic; actives 0.76% (n = 410,000); AID 588856, 2011
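HepG2 CAGA-GFP cells (1000/well, DMEM with 1% FBS) received compound, then TGF-beta at 500 pg/mL final, and were incubated 18 hours at 37 degrees C. Viability was read by CellTiter-Glo luminescence. Media-only wells were set as complete cell-killing and DMSO as no toxicity.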
TGFb inhibitor: qHTS for Inhibitors of TGF-b; Potency, µM (titrated, usually from 46.1 µM), inactives show top-dose activity, negative = inhibition, usual class: inhibitors; actives 1.2% (n = 410,000); HepG2 CAGA-GFP TGF-b/SMAD3 reporter, GFP fluorescence, 18 h; TGF-beta stimulated, 500 pg/mL final; also: % is scaled to controls: 0 for no effect and ±100 for the full control effect; nearly all actives have a fitted effect of over 65% in size
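Read-out: total well GFP (ex488/em500-530) summed from mean per-cell fluorescence. Cells: HEPG2 CAGA-GFP, 1% FBS DMEM, 18 h at 37 degrees C with 500 pg/mL final TGF-beta. Unstimulated wells served as the full-inhibition control; stimulated DMSO wells = 0%.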
HT1080 IDH1KD tx: qHTS for induction of synthetic lethality in tumor cells producing 2HG: qHTS for the HT-1080-IDH1KD cell line; Potency, µM (titrated, usually from 46.1 µM), for inactives: at the highest dose activity, negative = toxicity, usual class: cytotoxic; actives 2% (n = 360,000); HT-1080 IDH1 knockdown viability, ATP luminescence, 48 h;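 also: 0% = DMSO wells and -100% = cell-free medium wells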
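Luminescent ATP read-out (CellTiter-Glo, 10 min at room temperature) after 48 h compound exposure at 37 °C gave viability of IDH1-knockdown HT-1080 cells. Activity was normalised to DMSO and cell-free wells, then fitted as concentration-response curves.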
ATXN2 expr inh: Primary qHTS for Inhibitors of ATXN expression; HEK-293 ATXN2-luciferase reporter, luminescence, 24 h; Potency, µM (highest dose often 57 µM), for the others: at the highest dose activity change, negative = inhibition, actives largely listed as inhibitors; actives 0.72% (n = 360,000); AID 1745845, 2022; also: % is scaled to controls: 0 for no effect and ±100 for the full control effect; nearly all actives have a fitted effect of over 55% in size
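qHTS (up to 57 uM final) was run with 24 h compound exposure of reporter cells at 37 °C. Each well was multiplexed: SteadyGlo luminescence measured ATXN2-luciferase expression after a fluorogenic Gly-Phe-AFC viability readout (25 uM final).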
Numbers without * were called inactive; ! = not active in a repeat; [ ] = remark or other dose. Calls follow the shape of the dose curve; as a rule, active = well fitted curve in the direction sought with a large enough effect; inconclusive = small, poorly fitted or top-dose-only effect, or another doubt; inactive = no such curve, though single readings can be large; an effect the other way counts as inactive or inconclusive. Potency is read from the fitted curve at half-maximal effect.

CC1CCN(C(CC(=O)c2ccccc2)C(=O)c2ccccc2)CC1 (centres undefined) was read as HT1080-NT tox -12%, S2 tox inactive, HepG2 viability 22µM*, TGFb inhibitor inconclusive, HT1080 IDH1KD tx inconclusive and ATXN2 expr inh inconclusive.
COc1ccc(/C=N\N=C(N)N)cc1 was read as HT1080-NT tox -2%, S2 tox inconclusive, HepG2 viability -26%, TGFb inhibitor 4%, HT1080 IDH1KD tx 0% and ATXN2 expr inh -27%.
For C=C1C(=O)OC2C1CCC(C)C1(O)C=CC(=O)C21C (centres undefined) the results were HT1080-NT tox inconclusive, S2 tox 11µM*, HepG2 viability -35%, TGFb inhibitor inconclusive, HT1080 IDH1KD tx inconclusive and ATXN2 expr inh 11µM*.
Screening CC(C)c1ccc(Cc2cn3cc(-c4cc5ccccc5oc4=O)nc3s2)cc1 returned S2 tox inconclusive, HepG2 viability 1%, TGFb inhibitor -14% and ATXN2 expr inh 20%.
For c1ccc2c(c1)OCC(C1=NCCN1)O2 (centres undefined) the results were HT1080-NT tox -28%, S2 tox 13µM*!, HepG2 viability -66%, TGFb inhibitor inconclusive, HT1080 IDH1KD tx inconclusive and ATXN2 expr inh inconclusive.
O=c1[nH]c2ccccc2n1C1CCNCC1 was read as S2 tox inactive and ATXN2 expr inh 2%.
Screening COC(=O)C(NC(C)=O)(Nc1nc2c(C)cc(C)cc2s1)C(F)(F)F (centres undefined) returned HT1080-NT tox 16µM*, S2 tox inactive, HepG2 viability -16%, TGFb inhibitor -9%, HT1080 IDH1KD tx 13µM* and ATXN2 expr inh -28%.
`C[C@]12CC[C@@H]3c4ccc(O)c(O)c4CC[C@H]3[C@@H]1CC[C@@H]2O` gave HT1080-NT tox inconclusive, S2 tox inconclusive, HepG2 viability -49%, TGFb inhibitor inconclusive, HT1080 IDH1KD tx inconclusive and ATXN2 expr inh -21%.
Screening CC(C)CCOP(=O)(c1ccc(N(C)C)cc1)C(O)c1ccc(Cl)cc1Cl (centres undefined) returned HT1080-NT tox 23µM*, S2 tox inconclusive, HepG2 viability -170%, TGFb inhibitor inconclusive, HT1080 IDH1KD tx 16µM* and ATXN2 expr inh 0%.
CCOc1ccc(NS(=O)(=O)c2ccc(Cl)c(N=Nc3c(O)[nH]c(=S)[nH]c3=O)c2)cc1Br was read as HT1080-NT tox 1%, HepG2 viability -48%, TGFb inhibitor inconclusive and HT1080 IDH1KD tx 4%.
`Oc1ccc(Cl)cc1Sc1cc(Cl)ccc1O` gave HT1080-NT tox 21µM*, S2 tox inconclusive, HepG2 viability -124%, TGFb inhibitor 8.9µM*, HT1080 IDH1KD tx 21µM* and ATXN2 expr inh inconclusive.
CN(C)c1ccc(C(=O)c2ccc(N(C)C)cc2)cc1 was read as HT1080-NT tox 7.1µM*, S2 tox inactive, HepG2 viability -22%, TGFb inhibitor 3%, HT1080 IDH1KD tx 2.5µM* and ATXN2 expr inh 27%.
Screening COc1ccc(CCNC(=O)CCc2c(C)nc3c(-c4ccc(F)cc4)c(C)nn3c2C)cc1OC returned S2 tox inactive, HepG2 viability 9%, TGFb inhibitor inconclusive and ATXN2 expr inh 8%.
`Cc1cccc(OP(=O)(Nc2ccc(F)cc2)Oc2cccc(C)c2)c1` gave HT1080-NT tox 23µM*, S2 tox inactive, HepG2 viability -84%, TGFb inhibitor inconclusive, HT1080 IDH1KD tx inconclusive and ATXN2 expr inh -24%.
Screening C=C1C(=O)OC2CC(C)C3C=CC(=O)C3(C)C(O)C12 (centres undefined) returned HT1080-NT tox 1.8µM*, S2 tox inconclusive, HepG2 viability -118%, TGFb inhibitor 3.2µM*, HT1080 IDH1KD tx 0.82µM* and ATXN2 expr inh inconclusive.
`Cc1ccc(/C=C/C2=NN(Cc3ccc(Cl)c(Cl)c3)C(=O)CC2)cc1` gave HT1080-NT tox 1%, S2 tox inactive, HepG2 viability -18%, TGFb inhibitor 11µM*, HT1080 IDH1KD tx -1%[9.24 µM] and ATXN2 expr inh -9%.
C[C@@H]1C[C@H](Nc2ccccc2)c2ccccc2N1C(=O)c1cccnc1 was read as HT1080-NT tox -12%, S2 tox inactive, HepG2 viability -14%, TGFb inhibitor 16%, HT1080 IDH1KD tx -21% and ATXN2 expr inh -23%.
Oc1c(Br)c(Br)c(Br)c(Br)c1Br was read as HT1080-NT tox 26µM*, S2 tox inactive, HepG2 viability -32%, TGFb inhibitor inconclusive, HT1080 IDH1KD tx inconclusive and ATXN2 expr inh inconclusive.
For COc1ccc(-c2cc(-c3ccccc3)[n+](C)c(-c3ccccc3)c2)cc1 the results were HT1080-NT tox inconclusive, S2 tox inactive, HepG2 viability -13%, TGFb inhibitor inconclusive, HT1080 IDH1KD tx 15µM* and ATXN2 expr inh 8.9µM*.
Clc1ccc(COC(Cn2ccnc2)c2ccc(Cl)cc2Cl)cc1 (centres undefined) was read as HT1080-NT tox inconclusive, S2 tox inconclusive, HepG2 viability -95%, TGFb inhibitor inconclusive, HT1080 IDH1KD tx 15µM* and ATXN2 expr inh 35µM*!.
CN(C)c1ccc(/C=C/C=C2/C(=O)NC(=O)N(c3ccccc3)C2=O)cc1 was read as HT1080-NT tox 4.6µM*, HepG2 viability 4%, TGFb inhibitor -13%, HT1080 IDH1KD tx 6.5µM* and ATXN2 expr inh inconclusive.
`Cn1cc(/C=C2\C(=O)NC(=O)N(c3ccccc3)C2=O)c2ccccc21` gave HT1080-NT tox -4%, S2 tox inactive, HepG2 viability 1%, TGFb inhibitor 2%, HT1080 IDH1KD tx 3% and ATXN2 expr inh -19%.
